This is a sample that favours compounds with a hit; in the whole collection about 4.5% have one here.
DAX1 inh-1 = DAX1 (NR0B1) inhibition, primary screen; inhibition, % at 6.8 µM; actives 1.1% (n = 370,000); HEK293T StAR-luciferase reporter, SF-1/DAX-1 repression relief;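 active = inhibition above the mean over all tested compounds plus 3 SD, cut at about 3.6% in these data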;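 note: higher inhibition means more luminescence from relief of DAX-1 repression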
GAA850 FXN act = frataxin GAA850 promoter activation; actives 0.56% (n = 360,000); HEK293 lucGAA850 FXN promoter luciferase reporter, 24 h; percent of 10 µM SAHA response; activation, % at 6 µM;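 active = activation above the average of all compounds screened plus 3 SD, cutoff fixed separately per campaign, cut at about 7.5% in these data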
ssDAF12 agonist = S. stercoralis DAF-12 activation, primary screen | HEK293 ssDAF-12/GRIP1 lit1-tk-luc reporter, luminescence; % of 3 µM dafachronic acid response | activation, % at 6.8 µM | actives 1% (n = 370,000);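 active = activation above the mean over all tested compounds plus 3 SD, cut at about 0.9% in these data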
hcDAF-12 act = activates DAF-12 receptor from parasite H. contortus. HEK293 hcDAF-12 lit1-tk-luc reporter, luminescence; 0% DMSO, 100% Δ7-dafachronic acid. activation, % at 6.8 µM. actives 1.4% (n = 370,000). AID 652067;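 active = activation above the mean of all tested compounds plus 3 SD, cut at about 5.5% in these data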
DAX1 inh-2 = inhibitors of human orphan nuclear receptor DAX1 (NR0B1). P51843. HEK293 Gal4-DAX1 luciferase reporter, luminescence. inhibition, % at 6.75 µM. actives 0.99% (n = 340,000). AID 504766;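 active = inhibition above the mean over all tested compounds plus 3 SD, cut at about 4.2% in these data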;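 note: inhibition shows as a rise in luminescence from relieved DAX1 repression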
hgDAF-12 ag = agonists of H. glycines DAF-12 nuclear receptor; HEK293 GAL4-hgDAF12 UAS-luciferase reporter, agonist luminescence; normalized to butyrate control; activation, % at 6.8 µM; actives 1.8% (n = 370,000); AID 687014;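 active = activation above a cutoff set at the mean of all screened compounds plus 3 SD, cut at about 10% in these data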
LXRb hcDAF ctr = LXR-beta agonism as hcDAF-12 counter-screen. activation, % at 6.8 µM. shares compounds with hcDAF-12 act. 3,400 tested, under 10 active. HEK293 Gal4-LXR tk-luc reporter, luminescence, 24 h; normalized: DMSO 0%, positive control 100%;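 active = mean percent activation of the reporter above a cutoff set as the average over tested compounds plus their standard deviation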
Target sequence (P55055 whole entry, looked up, the tested form may be a part): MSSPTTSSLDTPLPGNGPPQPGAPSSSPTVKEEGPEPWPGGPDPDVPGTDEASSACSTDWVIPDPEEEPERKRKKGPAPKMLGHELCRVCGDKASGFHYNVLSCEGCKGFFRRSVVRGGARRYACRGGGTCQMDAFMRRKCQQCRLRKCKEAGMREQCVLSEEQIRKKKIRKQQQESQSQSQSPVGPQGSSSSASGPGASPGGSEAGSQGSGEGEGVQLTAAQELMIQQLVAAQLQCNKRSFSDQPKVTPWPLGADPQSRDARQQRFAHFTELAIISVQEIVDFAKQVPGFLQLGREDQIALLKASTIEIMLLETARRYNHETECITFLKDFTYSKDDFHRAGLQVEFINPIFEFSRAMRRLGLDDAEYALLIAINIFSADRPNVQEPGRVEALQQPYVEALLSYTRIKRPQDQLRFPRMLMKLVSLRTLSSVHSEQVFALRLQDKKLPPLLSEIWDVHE
hcDAF12 conf = hcDAF-12 agonism, confirmation assay; shares compounds with hcDAF-12 act; HEK293 hcDAF-12 lit1-tk-luc reporter, luminescence; % of Δ7-dafachronic acid response; activation, % at 6.8 µM; actives 61% (n = 3,400); AID 743032;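 active = mean activation across triplicate tests above the threshold derived from the earlier primary screen, cut at about 5.5% in these data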
Numbers stand for hits; - = inactive; . = not tested or not shown.

SMILES	DAX1 inh-1	GAA850 FXN act	ssDAF12 agonist	hcDAF-12 act	DAX1 inh-2	hgDAF-12 ag	LXRb hcDAF ctr	hcDAF12 conf
CN(C)CCOC(=O)NC12CC3CC(CC(C3)C1)C2	-	-	-	-	-	-	.	.
O/C(=C\c1nc2ccccc2[nH]1)c1cccs1	-	-	1.0	8.5	-	12	-	8.1
O=C(N1CCC(C(O)(c2ccccc2)c2ccccc2)CC1)n1ncc(C(O)(c2ccccc2)c2ccccc2)n1	.	.	-	-	.	-	.	.
Cc1csc(SC(C)C(=O)Nc2ccc(S(=O)(=O)N3CCCC3)cc2)n1 (stereo not given)	-	-	-	-	-	-	.	.
COc1ccccc1NC(=O)CSc1nnc(Cn2c(=O)sc3ccccc32)n1C	-	-	-	-	-	-	.	.
c1ccc(-c2nnc(-c3ccccn3)s2)nc1	-	-	1.0	9.6	-	13	-	14
O=C(COC(=O)c1ccc2c(c1)C(=O)N(Cc1ccncc1)C2=O)Nc1ccccc1[N+](=O)[O-]	-	-	-	7.0	-	-	-	6.2
O=C(NC1CCOc2ccccc21)C1CCCC1 (stereo not given)	-	-	-	6.7	-	-	-	-
O=C(O)/C=C/C(=O)Nc1nccs1	-	-	-	-	-	-	.	.
Cn1ccnc1SCC(=O)c1c[nH]c2ccccc12	-	-	3.8	9.3	-	-	-	7.4
O=C1C(=Cc2ccco2)C(=O)c2ccccc21	-	-	-	7.3	-	-	-	-
Cc1cccc(N=C2NN=C(c3c(C)[nH]c4ccccc34)CS2)c1	-	-	-	7.9	-	-	-	-
C=CCN(C(=O)[C@@H](C)[C@@H](O)c1ccc(Cl)cc1)c1ccccc1	-	.	-	-	.	-	.	.
CC(=O)Nc1ccc(CN2C(=O)C(C)(C)ON=C2c2ccc(C(F)(F)F)cc2)cc1	-	-	-	-	.	-	.	.
Cc1cc(O)c(C(=O)/C=C/c2ccccc2O)c(=O)o1	-	-	-	6.8	-	-	-	-
Cc1cc2cc(OCc3ccccc3)ccc2n1C	-	-	-	6.7	-	-	-	-
CC(=O)n1cc(/C=C2/N=C(c3ccccc3)OC2=O)c2ccccc21	-	-	-	6.7	-	-	-	-
COc1cccc(NC(=O)C(Cc2ccccc2)NC(=O)C2CCC(C)CC2)c1 (stereo not given)	-	-	-	8.6	-	-	-	-
COc1ccc(N=Cc2c(O)[nH]c3ccccc23)cc1	4.2	-	1.1	6.9	-	13	-	11
Cc1ccc(C)c(NC(=S)NCCc2c[nH]c3ccccc23)c1	-	-	-	-	-	-	.	.
Cc1cccc(NC(=S)Nc2cccc3ccccc23)c1	-	-	1.4	7.2	-	-	-	11
COc1ccc(C(=O)Nc2ccc(-c3cn4ccsc4n3)cc2)cc1S(=O)(=O)N1CCOCC1	-	-	-	-	-	-	.	.
O=C(NCCc1c[nH]c2ccccc12)c1cnccn1	-	-	3.4	6.7	-	-	-	-
COC(=O)C[C@@H]1CC[C@@H]2[C@@H](COc3ccc(NC(=O)c4ccc(F)cc4)cc3C(=O)N2C)O1	-	.	-	-	.	-	.	.
Cc1ccc2nc(-c3ccc(SCC(=O)N4CCc5ccccc54)nc3)[nH]c2c1	-	-	-	7.1	-	-	-	6.4
SMILES	DAX1 inh-1	GAA850 FXN act	ssDAF12 agonist	hcDAF-12 act	DAX1 inh-2	hgDAF-12 ag	LXRb hcDAF ctr	hcDAF12 conf
CCOc1ccc(NC(=S)N2CCCC2)cc1	-	-	-	-	-	-	.	.
Cn1ccsc1=NC(=O)c1ccc(OC(F)(F)F)cc1	-	-	-	8.2	-	-	-	-
N#Cc1c(-c2ccco2)cc(-c2ccc(F)cc2)nc1N	-	-	-	-	-	-	.	.
CC(=O)N(C)c1ccc(OCC(O)Cn2c(C)nc3ccccc32)cc1 (stereo not given)	-	-	-	-	-	-	.	.
Cc1ccc(C)c(NC(=O)c2cc3ccccc3o2)c1	-	-	-	7.8	-	11	-	9.4
COc1ccc2nc(NNC(=O)c3cc(=O)c4ccccc4o3)sc2c1	-	-	-	-	-	-	.	.
O=C(Nc1cc2c(ccc3ccccc32)oc1=O)C1CCCCC1	-	-	-	7.3	-	-	-	-
O=C(COCc1ccccc1)NC1CCCCN(Cc2cccc(Cl)c2)C1=O (stereo not given)	-	.	-	-	.	-	.	.
CC[C@@H](OP(=O)(O)[C@@H](C)N)C(=O)O	-	.	-	-	.	-	.	.
COc1ccc(CCNC(=O)c2cc(C(C)C)on2)cc1OC	-	-	-	-	-	-	.	.
COc1cc2c(cc1OC)C(c1ccccc1)=NCC2	-	-	-	7.8	-	-	-	-
CC(C)n1nnnc1C1c2ccccc2C(=O)N1Cc1ccco1 (stereo not given)	-	.	-	-	.	-	.	.
CC(C)c1ccc(/C=C/C(=O)NCCCc2ccccc2)cc1	-	-	-	-	-	-	.	.
Oc1[nH]c2ccccc2c1/C=N/N1CCCCC1	-	-	-	14	-	-	-	-
Cc1ccc(S(=O)(=O)Nc2c(C(=O)O)[nH]c3ccccc23)c(C)c1	-	-	1.1	6.7	-	-	-	-
NC(=O)c1ccc(CSc2nc3ccccc3s2)cc1	-	-	-	8.1	-	-	-	-
COc1ccc(Br)cc1/C=N/N1C(=O)CSC1=S	-	-	-	7.1	-	-	-	-
Cc1ccccc1CN1CCCCC(NC(=O)c2ccccc2)C1=O (stereo not given)	-	.	-	-	.	-	.	.
COc1ccc(-c2cc(-c3ccccc3)no2)cc1	4.0	-	0.9	11	-	11	-	11
O=C(CSc1c[nH]c2ccccc12)NCC1CCCO1 (stereo not given)	-	-	1.5	9.6	-	-	-	-
CCOc1ccc(-c2csc(N3CCC(C(N)=O)CC3)n2)cc1	.	.	-	-	.	-	.	.
O=C1CCCc2nc3c(cc21)C(O)Oc1ccccc1-3 (stereo not given)	-	-	-	-	-	-	.	.
COC(=O)[C@]12C[C@H](CC(=O)NCc3ccc(OC)c(OC)c3)C(=O)N(CCc3ccc(OC)c(OC)c3)C1=C[C@H](C(C)C)O[C@@H]2C1CC1	-	.	-	-	.	-	.	.

Source: PubChem BioAssay (The Scripps Research Institute Molecular Screening Center)
